esBAF inh = inhibitors of esBAF chromatin remodeling in mouse ES cells. Bmi1-luciferase knock-in reporter, 24 h; 100% = twice the neutral-well signal. reporter increase, % at 12.5 µM. 350,000 tested, 2% active; in the data active means activation above about 40%;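 further: 0% = median of the plate's neutral control wells and 100% = double that signal; a rise in the Bmi1 reporter signal indicates esBAF inhibition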
Jurkat NFkB inh = lowers PMA/ionomycin-induced NF-kB signal in Jurkat cells; PMA/ionomycin-induced NF-kB luciferase reporter, luminescence; inhibition, % at 4 µM; 330,000 tested, 0.53% active; AID 435003; in the data active means inhibition above about 50%
SMARCA2 activ = SMARCA2 function activation, primary screen | MG213 cells, MMTV-luciferase reporter, dexamethasone, overnight | activation, % at 9.1 µM | 370,000 tested, 1% active | AID 652017; in the data active means activation above about 7.8%;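 further: 0% = vehicle wells and 100% = reference activator wells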
697 NFkB inh = inhibitors of the PMA/ionomycin-induced NF-kB reporter in 697 B cells | 697 B-cell NF-kB luciferase reporter, 16 h | inhibition, % at 4 µM | 330,000 tested, 0.33% active | AID 435022; in the data active means inhibition above about 35%
Gli-Sufu block = Gli-Sufu pathway antagonism | Sufu-KO-LIGHT fibroblasts, Gli luciferase reporter luminescence | inhibition, % at 5 µM | 340,000 tested, 0.74% active;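 active means inhibition above about 55%, limit read from the data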;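 further: 0% = DMSO-treated cells and 100% = wells with medium but no cells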
Jurkat NFkB conf = inhibitors of the PMA/ionomycin-induced NF-kB reporter in Jurkat cells, retest; shares compounds with Jurkat NFkB inh; Jurkat NF-kB luciferase, 16 h; inhibition, % at 4 µM; 2,700 tested, 27% active; AID 435020;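 active means inhibition reaching about 45% at 4 µM in either replicate, limit read from the data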;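 further: plate controls were PMA/ionomycin stimulated DMSO wells for no effect and unstimulated DMSO wells for full effect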
* marks the source's active call; other numbers are inactive results. Hits are enriched below; roughly 3.3% of the tested compounds scored in any of these assays.

O=C(Nc1ccc(OCC(=O)N2CCOCC2)cc1)Nc1cccc(Cl)c1 was read as Jurkat NFkB inh 23, SMARCA2 activ 0, 697 NFkB inh -7 and Gli-Sufu block -3.
C[C@H](CO)N1C[C@H](C)[C@@H](CN(C)Cc2ccc3cccnc3c2)OCc2cn(nn2)CCCC1=O was read as esBAF inh -2.
`COc1ccc(CN(C)C(=O)c2ccc(OCC(=O)Nc3cccc(C(F)(F)F)c3)c(OC)c2)c(OC)c1` gave esBAF inh 7, Jurkat NFkB inh 34, SMARCA2 activ -3, 697 NFkB inh -28 and Gli-Sufu block 10.
`CSc1cc(-c2ccccc2)n(Cc2ccccc2Cl)c(=O)c1C#N` gave Jurkat NFkB inh 64*, SMARCA2 activ 1, 697 NFkB inh -28, Gli-Sufu block 0 and Jurkat NFkB conf 9.
`Cc1cccc(-c2nc(=S)c3c(o2)CCCC3)c1` gave esBAF inh 26, Jurkat NFkB inh -166, SMARCA2 activ 5, 697 NFkB inh -138, Gli-Sufu block -54 and Jurkat NFkB conf -80.
For COc1cc(C(=O)OCCc2cc3ccccc3c(=O)o2)cc(OC)c1OC the results were esBAF inh 9, Jurkat NFkB inh 58*, SMARCA2 activ -1, 697 NFkB inh -73, Gli-Sufu block 5 and Jurkat NFkB conf 58*.
Nc1nc(CCl)nc(N(c2ccccc2)c2ccccc2)n1 was read as Jurkat NFkB inh 76*, SMARCA2 activ -4, 697 NFkB inh 34, Gli-Sufu block 4 and Jurkat NFkB conf 19.
For COC(=O)C[C@H]1CC[C@@H](NC(=O)c2ccccc2)[C@H](CO)O1 the results were esBAF inh 5.
C[C@@H]1CN([C@@H](C)CO)C(=O)Cc2cc(NS(=O)(=O)c3ccccc3)ccc2O[C@@H]1CN(C)S(=O)(=O)c1cn(C)cn1 was read as esBAF inh 2.
Screening CN1CCN(c2ccc(-c3cc(NC=O)c4ncc(-c5ccc(F)c(Cl)c5)n4c3)cc2)CC1 returned esBAF inh 11 and SMARCA2 activ 2.
O=S(=O)(Nc1cccc2ncccc12)c1cccs1 was read as esBAF inh 12, Jurkat NFkB inh 80*, 697 NFkB inh -25, Gli-Sufu block 87* and Jurkat NFkB conf 64*.
CCCC(=O)Nc1ccc(Br)cn1 was read as esBAF inh -2, Jurkat NFkB inh 5, SMARCA2 activ -1, 697 NFkB inh 20 and Gli-Sufu block 8.
`O=C(C[C@H]1C=C[C@@H](NC(=O)c2cccnc2)[C@@H](CO)O1)NCc1ccc(Cl)c(Cl)c1` gave esBAF inh 3.
`CC(=O)c1ccc2c(c1)C1C=CCC1C(C(=O)O)N2` (stereo not given) gave Jurkat NFkB inh -4, SMARCA2 activ -2, 697 NFkB inh 17 and Gli-Sufu block -6.
For CCCNC(=O)N[C@@H]1CC[C@@H](CCNS(=O)(=O)c2cccc(F)c2)O[C@@H]1CO the results were esBAF inh 1.
O=C1C(=Cc2ccccc2[N+](=O)[O-])Cc2ccccc21 was read as SMARCA2 activ -6.
C[C@@H]1CN([C@H](C)CO)S(=O)(=O)c2ccc(-c3ccc(C(=O)N(C)C)cc3)cc2O[C@H]1CN(C)C(=O)C1CCCCC1 was read as esBAF inh -2.
`Cc1noc(C)c1NC(=O)N(C)C[C@@H]1Oc2c(NS(=O)(=O)c3cccs3)cccc2C(=O)N([C@@H](C)CO)C[C@@H]1C` gave esBAF inh -4.
CCCC(=O)Nc1sc(C)c(C)c1C#N was read as Jurkat NFkB inh 1, SMARCA2 activ 0, 697 NFkB inh 10 and Gli-Sufu block 20.
For CCCNC(=O)N1C[C@H](O)COC[C@@H]2O[C@H](CC(=O)N3CCOCC3)CC[C@H]21 the results were esBAF inh -12.
For CC1=C(C(=O)OCc2ccc3c(c2)OCO3)C(c2ccc(Cl)cc2)NC(=O)N1 (stereo not given) the results were esBAF inh -17, Jurkat NFkB inh 71*, SMARCA2 activ -8, 697 NFkB inh -18, Gli-Sufu block -7 and Jurkat NFkB conf 64*.
Screening Cc1ccc(-c2nc3cc(N)ccc3o2)cc1Br returned esBAF inh 5, Jurkat NFkB inh -160, SMARCA2 activ -1, 697 NFkB inh -140, Gli-Sufu block -86 and Jurkat NFkB conf -88.
Screening O=C(C[C@H]1C[C@H]2c3cc(NC(=O)c4ccc5c(c4)OCO5)ccc3O[C@H]2[C@@H](CO)O1)NCCc1ccccc1 returned esBAF inh -7.
For C[C@H](CO)N1C[C@H](C)[C@@H](CN(C)S(=O)(=O)c2cccs2)Oc2ccc(NS(C)(=O)=O)cc2CC1=O the results were esBAF inh 7.
Screening Cc1nc(NC(=O)c2csc3ccccc23)sc1C returned esBAF inh -3, Jurkat NFkB inh -165, SMARCA2 activ 5, 697 NFkB inh -145, Gli-Sufu block -64 and Jurkat NFkB conf -129.
`CCOc1ccc(C(=O)NC(=S)Nc2cccc(S(=O)(=O)NC3=NCCC3)c2)cc1` gave Jurkat NFkB inh 60*, SMARCA2 activ -4, 697 NFkB inh 5, Gli-Sufu block -1 and Jurkat NFkB conf 34.
Screening CCCC#Cc1ccc2c(c1)O[C@H](CN(C)C(=O)C1CCCCC1)[C@H](C)CN([C@@H](C)CO)S2(=O)=O returned esBAF inh 7.
For COC(=O)c1ccc2nc(-c3ccc(Cl)cc3)c(Cc3ccc(OC)cc3C)n2c1 the results were SMARCA2 activ -5.
Screening CCOC(=O)N1CCN(C(=O)C2CCCN(Cc3nc(-c4ccc(Cl)cc4)oc3C)C2)CC1 (stereo not given) returned esBAF inh 7, Jurkat NFkB inh 59*, SMARCA2 activ -3, 697 NFkB inh -12, Gli-Sufu block 9 and Jurkat NFkB conf 55*.
Screening CC(=O)Nc1ccc(S(=O)(=O)N2CCCc3ccccc32)cc1 returned esBAF inh 13, Jurkat NFkB inh 63*, SMARCA2 activ -3, 697 NFkB inh -48, Gli-Sufu block -8 and Jurkat NFkB conf 34.
`COc1ccc(Nc2ncnc3scc(-c4ccc(OC)cc4)c23)cc1` gave Jurkat NFkB inh 52*, SMARCA2 activ -5, 697 NFkB inh -46, Gli-Sufu block 5 and Jurkat NFkB conf 22.
`COc1cc(-c2noc(C)c2C#Cc2ccc(N)cc2)cc(OC)c1OC` gave esBAF inh 1, Jurkat NFkB inh 49, SMARCA2 activ -1, 697 NFkB inh 1 and Gli-Sufu block 36.

Source: PubChem (several laboratories)
